The test system of one experiment is Klebsiella pneumoniae. The settings on record: Concentration 32 ug.mL-1; ASSAY_TEST Inhibition of Bacterial Growth; detection method Absorption (OD600); MEDIA CAMHB; plate type 384well; NBS; CORNING #3640; time 18 hr.
The test system of a further experiment is Candida albicans. The settings on record: 32 ug/mL.
In the next experiment the test system is Cryptococcus neoformans. The settings on record: Concentration 32 ug.mL-1; ASSAY_TEST Inhibition of Fungal Growth; detection method Resazurin; Absorption (OD600-OD570); plate type 384well; NBS; CORNING #3640.

Each structure is given as a SMILES string. Measured potencies and affinities stand elsewhere.

By Inhibition is commonly meant the relative decrease from the control value, in per cent. As to `CCCCCCCNS(=O)(=O)CCNC(=O)[C@H](O)C(C)(C)CO`, the values for the Inhibition in the experiment on Klebsiella pneumoniae, with Candida albicans and with Cryptococcus neoformans were 15.06%, -2.91% and 2.56%, respectively.
In the same order, the values of `CCCCCCCNC(=O)CCNC(=O)C(O)C(C)(C)C` (centres undefined) are 17.81%, 1% and 0.36%.
For `CC(C)(CO)[C@@H](O)C(=O)NCCC(=S)NCCc1ccccc1`, in that order: 23.06%, -0.77% and 0.82%.
For `CC(C)(CO)[C@H](O)C(=O)NCc1cn(C[C@H]2O[C@@H](n3ccc(N)nc3=O)[C@H](O)[C@@H]2O)nn1`, in that order: 7.03%, -0.48% and 6.11%.
`CC(C)(CO)C(O)C(=O)NCCCOP(=O)(O)OCC1OC(n2ccc(N)nc2=O)C(O)C1O` (centres undefined): the results for the Inhibition with Klebsiella pneumoniae, in the experiment on Candida albicans and in the experiment on Cryptococcus neoformans were 14.41%, 3.26% and -6.1%, respectively.
Regarding `CCCCCCCNC(=S)CCNC(=O)[C@H](O)C(C)(C)CO`, the Inhibition was 15.93% in the experiment on Klebsiella pneumoniae, 2.87% in the experiment on Candida albicans and -3.35% with Cryptococcus neoformans.
In the case of `CC(C)(CO)[C@H](O)C(=O)NCCC(=O)OCc1cn(C[C@H]2O[C@@H](n3ccc(N)nc3=O)[C@H](O)[C@@H]2O)nn1`, the values for the Inhibition in the experiment on Klebsiella pneumoniae, in the experiment on Candida albicans and with Cryptococcus neoformans were 19.86%, 3.13% and -1.73%, respectively.
In the same order, the values of `CCCCCCNNC(=O)CCNC(=O)[C@H](O)C(C)(C)CO` are 13.13%, -0.25% and 3.11%.
For the compound `CC(C)(CN)C(O)C(=O)NCCC(=O)NCCc1ccccc1` (centres undefined), the Inhibition in the experiment on Klebsiella pneumoniae was found to be 28.43%; in the experiment with Candida albicans, 3.05%; with Cryptococcus neoformans it was 42.65%.
In the same order, the values of `CC(C)(C)C(O)C(=O)NCCC(=O)NCCc1ccccc1` (centres undefined) are 24.7%, 0.67% and -0.45%.
In the same order, the values of `CC(C)(CO)[C@@H](O)C(=O)NCCC(=O)NNCc1ccccc1` are 28.52%, 4.15% and -4.98%.
For `CC(C)(CO)[C@H](O)C(=O)NCCc1cn(C[C@H]2O[C@@H](n3ccc(N)nc3=O)[C@H](O)[C@@H]2O)nn1`, in that order: 11.31%, 0.57% and -3.52%.
Take `CC(C)(CO)[C@H](O)C(=O)NCCC(=O)NCc1cn(C[C@H]2O[C@@H](n3ccc(N)nc3=O)[C@H](O)[C@@H]2O)nn1`: the Inhibition in the experiment on Klebsiella pneumoniae is 19%; with Candida albicans, 2.72%; in the experiment with Cryptococcus neoformans, -1.6%.
In the same order, the values of `CC(C)(COP(=O)(O)O)[C@@H](O)C(=O)NCCC(=O)NCCc1ccccc1` are 20.53%, 1.57% and 21.44%.
In the case of `CC(CC(=O)NCCc1ccccc1)NC(=O)[C@H](O)C(C)(C)CO` (some centres undefined), the Inhibition in the experiment with Klebsiella pneumoniae is 21.7%; with Candida albicans, 3.05%; in the experiment on Cryptococcus neoformans it was 2.32%.
In the case of `CC(C)(CO)[C@H](O)C(=O)NCCCc1cn(C[C@H]2O[C@@H](n3ccc(N)nc3=O)[C@H](O)[C@@H]2O)nn1`, the Inhibition with Klebsiella pneumoniae is 15.48%; in the experiment on Candida albicans, 1.6%; in the experiment with Cryptococcus neoformans, -4.03%.
For `C#CCNC(=O)[C@H](O)C(C)(C)CO`, in that order: 17.37%, -0.84% and -0.61%.
In the same order, the values of `CC(C)(CO)[C@@H](O)C(=O)N/C=C/C(=O)NCCc1ccccc1` are 27.58%, 6.96% and -6.96%.

The record behind these values is ChEMBL document CHEMBL4513148, “CO-ADD screening of Stellenbosch University (South Africa) compounds”.
